# Bioassay records as filed in PubChem.
# CR mimetic SO: reduction of superoxide in aged yeast, primary screen, HTS. S. cerevisiae aged cells, superoxide DHE fluorescence; stronger effect = lower value. superoxide response (% of plate mean), % at 10 µM. actives 0.18% (n = 330,000). AID 2690, 2010;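 active = superoxide response under a set limit, about three screen SD below normal, cut at about 65% in these data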;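 also: yeast aged for seven days with compound at 30 °C before DHE staining; 100% = average MFI of all compound-treated wells on the plate with controls excluded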
# OPRM1-OPRD1 ag: agonists of OPRM1-OPRD1 heterodimerization, primary screen, cell-based, luminescence; cells; activation, % at 9.3 µM; actives 0.3% (n = 340,000); AID 504326, 2011; in the data active = activation above about 18%;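 also: 0% = vehicle-treated cells and 100% = reference agonist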
# PvdQ inh: P. aeruginosa PvdQ acylase inhibitors, primary screen, biochemical, fluorescence, plate reader and imaging, single point. PvdQ acylase [Pseudomonas aeruginosa LESB58]. purified PvdQ acylase. inhibition, % at 10 µM. actives 0.063% (n = 340,000); in the data active = inhibition above about 30%, passing the limit was not always enough;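 also: 0% = vehicle neutral wells and 100% = reference inhibitor wells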
# OPRM1-OPRD1 inv: inverse agonists of MOR-DOR heterodimerization, primary screen, cell-based, luminescence. Mu-type opioid receptor (Homo sapiens) + Delta-type opioid receptor (Homo sapiens), …. cell-based MOR-DOR heterodimer luminescence, inverse agonism. inhibition, % at 9.3 µM. actives 0.21% (n = 340,000); in the data active = inhibition above about 22%, passing the limit was not always enough;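 also: 0% = cells with DMSO and 100% = wells without cells with DMSO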
# HTR5A inv ag: HTR5A inverse agonists in luminescence cell assay, primary screen, counter-screen for OPRM1-OPRD1 heterodimer inverse agonist project, full-deck HTS; HTR5A cell line, inverse agonism; inhibition, % at 9.3 µM; actives 0.083% (n = 340,000); in the data active = inhibition mostly above about 23%, no sharp cut-off; inactive = mostly below about 18%;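 also: 0% = cells with DMSO and 100% = no-cell wells with DMSO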
# Target sequence (P47898 whole entry, looked up): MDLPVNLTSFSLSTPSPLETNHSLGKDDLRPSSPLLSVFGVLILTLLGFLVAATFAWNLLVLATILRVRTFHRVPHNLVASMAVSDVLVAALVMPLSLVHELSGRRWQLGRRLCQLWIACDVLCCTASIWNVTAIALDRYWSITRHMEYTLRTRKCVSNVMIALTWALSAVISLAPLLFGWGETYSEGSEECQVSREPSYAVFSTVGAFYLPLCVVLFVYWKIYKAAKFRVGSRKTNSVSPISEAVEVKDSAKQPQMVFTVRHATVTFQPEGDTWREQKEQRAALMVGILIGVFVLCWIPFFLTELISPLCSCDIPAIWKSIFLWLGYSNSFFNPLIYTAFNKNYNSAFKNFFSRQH
# HTR5A ag: HTR5A agonists in luminescence cell assay, primary screen, counter-screen for OPRM1-OPRD1 heterodimer agonist project, full-deck HTS | 5-hydroxytryptamine receptor 5A (Homo sapiens), P47898 | cell-based | activation, % at 9.3 µM | actives 0.61% (n = 340,000) | AID 504692, 2011; in the data active = activation mostly above about 9.5%, no sharp cut-off; inactive = mostly below about 7.6%;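 also: 0% = cells with vehicle only and 100% = reference agonist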
# The depositor's hits bear a star; · = no result given. The list is not random: actives were taken first. Their share in the collection is about 1.3%.
SMILES,CR mimetic SO,OPRM1-OPRD1 ag,PvdQ inh,OPRM1-OPRD1 inv,HTR5A inv ag,HTR5A ag
O=C(CCn1c(=S)[nH]c2ccccc2c1=O)N1CCCCC1,97,-2,6,13,-35,9.4*
COc1ccccc1CNC(=O)C12CC3CC(CC(C3)C1)C2,62*,-3,-1,14,-8,2
CC(=O)Nc1ccc(NC(=O)C2CCN(S(=O)(=O)c3cccc4nonc34)CC2)cc1,109,-2,-1,11,3,1
Cc1nc2cc(NC(=O)N3c4ccccc4CC3C)ccc2o1 (stereo unspecified),115,-4,2,19,-1,3
COCC(C)n1c(SCC(=O)Nc2c(C)n(C)n(-c3ccccc3)c2=O)nc2ccccc2c1=O (stereo unspecified),91,-1,-24,4,16,-6
Cc1ccc(-c2nnc(Nc3cccc(O)c3)c3ccccc23)cc1S(=O)(=O)NCCO,97,0,-3,-1,-16,4
CCCCOc1ccc(C(=O)N/C(=C\c2cccc([N+](=O)[O-])c2)C(=O)OCCC)cc1,110,4,-13,-21,-9,4
CCOC(=O)N1CCN(c2ccc(Cl)cc2)CC1,108,-2,44*,9,-6,2
CCCOc1ccc(C(=O)CCC(=O)OCC(=O)Nc2cccc(S(N)(=O)=O)c2)cc1,·,0,49*,2,-9,-3
Cc1cc(C(=O)NN)c2cc(Br)ccc2n1,96,1,-10,-4,-41,13*
COc1ccc(NC(=O)CC2C(=O)N(c3ccc(F)cc3)C(=S)N2NC(=O)c2ccc(Cl)cc2)cc1 (stereo unspecified),91,0,10,-2,6,12*
COc1cccc(NC(=O)CN(C)C(=O)CSCC(=O)Nc2ccc(C)cc2)c1,116,-3,-9,13,12,-2
O=C(c1ccc(Cl)c(S(=O)(=O)N2CCCC2)c1)N1CCN(c2ccccn2)CC1,105,3,-11,-14,-66,12*
O=C(CCCCCn1c(=S)[nH]c2ccc(N3CCOCC3)cc2c1=O)NCc1ccc2c(c1)OCO2,81,-2,-8,9,-31,12*
CCCCOc1ccc(C(=O)NCC(=O)NCCCn2nc(C)cc2C)cc1,90,-2,-1,9,10,-4
CCn1c(N2CCN(S(=O)(=O)c3ccc(F)cc3)CC2)nc2ccccc21,119,-1,3,5,-25,9
CC1(C)CC(/C=C/c2ccccc2)=Nc2ccccc2N1,81,-2,0,9,1,7
COc1ccc(CNc2nc(NCc3ccc(OC)c(OC)c3)n(C(=O)c3cccs3)n2)cc1OC,103,1,-27,-8,-22,14*
COc1cc(OC)cc(C(=O)OCC(=O)c2ccc(S(=O)(=O)N3CCCCC3)cc2)c1,106,-2,-11,6,-17,7
Nc1ccccc1S(=O)(=O)NCCCCc1ccccc1,93,2,-9,-12,-28,7
CCCCSCCCNC(=O)C1CCC(CNS(=O)(=O)c2ccccc2)CC1 (stereo unspecified),97,2,-20,-11,-49,12*
O=C(CCCCCn1c(=S)[nH]c2ccc(N3CCOCC3)cc2c1=O)NCc1ccccc1Cl,79,7,-3,-35,-12,0
O=C(CN1C(=O)C2CC=C(Cl)CC2C1=O)Nc1ccc(C(=O)O)cc1 (stereo unspecified),109,-1,4,6,-29,2
c1ccc2c(c1)CC/C2=N/Nc1nc2ccccc2[nH]1,92,7,-10,-31,-32,12*
N#C/C(=C/c1ccc(Br)s1)C(=O)NCCc1c[nH]c2ccccc12,102,2,-7,-8,-3,4
SMILES,CR mimetic SO,OPRM1-OPRD1 ag,PvdQ inh,OPRM1-OPRD1 inv,HTR5A inv ag,HTR5A ag
CC(OC(=O)CCN1C(=O)C2CC=CCC2C1=O)C(=O)Nc1cccc(C#N)c1 (stereo unspecified),100,-2,-8,11,3,-1
O=C1N[C@@H](Cc2ccccc2)[C@@H](c2ccco2)O1,101,-1,49*,6,1,-1
COc1cccc(-n2c(=S)sc3c(=O)n(-c4ccccc4OC)c(=S)[nH]c32)c1,98,0,-14,-2,-25,8.9*
CC(C)(Cc1ccccc1)/[N+]([O-])=C\c1ccccc1,89,2,-10,-10,-27,9
CCOc1cccc2sc(N(CCCN(C)C)C(=O)c3ccc(S(=O)(=O)N(CC)Cc4ccccc4)cc3)nc12,92,3,-10,-14,0,6
O=C(CSc1ccc2c(c1)OCCO2)Nc1ccc(Br)cn1,100,-1,-6,7,-19,11*
O=C(CCCCCn1c(=S)[nH]c2ccc(N3CCOCC3)cc2c1=O)NCCc1ccccc1,98,1,-3,-4,-37,15
CCSc1nnc(NC(=O)c2cccc3ccccc23)s1,99,6,2,-29,-16,6
COC(=O)CCC(=O)c1oc2ccc(Br)cc2c1N,91,-3,4,13,-26,12*
CCOC(=O)C1CCN(C(=O)c2ccc(OCC(=O)Nc3ccc(OCC)cc3)c(OC)c2)CC1,95,-1,0,4,1,8
CCS(=O)(=O)c1nc(S(=O)(=O)c2ccc(C)cc2)c(N2CCOCC2)s1,93,0,13,-3,17,11*
Cc1sc2nc(CN3CCN(c4ccc(O)cc4)CC3)[nH]c(=O)c2c1C,113,-1,-15,5,-39,12*
CC(C)[C@H](NC(=O)OCc1ccccc1)C(=O)NCc1ccccc1,84,-1,-7,7,-32,12*
Cn1cc(C(=O)C(=O)NCCc2ccccc2)c2ccccc21,100,-2,-18,9,9,-2
CCN1CCN(c2ccc(NC(=O)c3ccc4c(c3)[nH]c(=O)n4Cc3ccc(F)cc3)cc2)CC1,96,1,-6,-4,10,12*
CC(=O)C1=C(O)C(=O)N(Cc2ccccc2)C1c1ccccc1F (stereo unspecified),119,1,-14,-4,14,0
CCCNS(=O)(=O)c1ccc(OCC(=O)N(C)Cc2ccccc2)cc1,60*,-3,6,18,-13,5
CC(C)Oc1ccccc1-c1nc(SCC(=O)O)n[nH]1,90,4,5,-22,-43,12*
CC(C)(C)C1=CC(=O)C(=O)C(C(C)(C)C)=C1,88,36*,-11,-184,-12,5
COc1ccccc1N1CCN(CC(=O)Nc2ccc(Cl)c(C(F)(F)F)c2)CC1,99,-1,5,6,5,-5
